Rows were chosen to be rich in hits. Some 0.59% of all compounds tested hit in one or more screens of this group.
mIDH1 inhibitor = inhibitors of human mutant IDH1 R132H | O75874 | IDH1-R132H enzyme, NADPH consumption, diaphorase/resazurin fluorescence | hit rate 0.093% among 390,000 | Potency, µM (series often up to 76.6 µM), usual class: inhibitors; note: nearly all actives have a fitted effect of over 65% in size
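IDH1-R132H (0.5 ug/mL dispensed) in pH 7.5 Tris buffer was preincubated 30 min with compound, then given a substrate mix of 0.016 mM NADPH and 2 mM alpha-KG for 80 min at room temperature; remaining NADPH was read by diaphorase/resazurin fluorescence.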
PTHR1 agonist = activates the human parathyroid hormone receptor PTHR1; HEK293 GP2 PTHR1 cells, GloSensor cAMP luminescence, 1 h; Potency, µM (top dose mostly 115 µM), usual class: activators; hit rate 0.075% among 410,000; note: nearly all actives have a fitted effect of over 55% in size
Target sequence (Q03431 whole entry, looked up): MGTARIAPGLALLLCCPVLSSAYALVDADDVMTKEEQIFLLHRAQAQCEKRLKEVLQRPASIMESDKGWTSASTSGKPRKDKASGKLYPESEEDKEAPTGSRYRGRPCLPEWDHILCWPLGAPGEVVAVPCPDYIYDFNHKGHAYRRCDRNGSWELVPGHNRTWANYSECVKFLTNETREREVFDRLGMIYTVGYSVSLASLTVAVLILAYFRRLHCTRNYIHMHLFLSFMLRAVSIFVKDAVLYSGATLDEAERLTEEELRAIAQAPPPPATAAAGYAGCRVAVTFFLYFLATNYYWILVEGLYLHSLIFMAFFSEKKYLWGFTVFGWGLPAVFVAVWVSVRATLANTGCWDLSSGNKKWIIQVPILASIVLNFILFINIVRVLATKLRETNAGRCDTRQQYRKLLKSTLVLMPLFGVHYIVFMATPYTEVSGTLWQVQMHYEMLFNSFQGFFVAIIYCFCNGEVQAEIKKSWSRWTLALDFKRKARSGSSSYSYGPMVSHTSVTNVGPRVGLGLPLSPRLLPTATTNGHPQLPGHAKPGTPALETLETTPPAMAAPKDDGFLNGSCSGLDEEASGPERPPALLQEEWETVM
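HEK-293-derived GP2 cells expressing PTHR1 and a GloSensor cAMP reporter, 3,000/well, plated overnight, given luciferin plus IBMX (each 0.5 mM as added) for 1 h at 37 °C, then compound for 1 h at 37 °C. Luminescence was read after 15 min at room temperature.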
Vif-A3F inh = inhibitors of Vif-A3F interaction | hit rate 0.2% among 390,000 | Potency, µM (top dose mostly 46.1 µM) | HeLa A3F-eYFP + Vif (tagged APOBEC3F with the HIV-1 protein that degrades it), YFP fluorescence increase; note: nearly all actives have a fitted effect of over 65% in size
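Fluorescence increase (Ex 488/Em 500-530) after overnight compound treatment at 37 deg C flags inhibition of Vif-driven A3F-eYFP loss in stable HeLa A3F-eYFP/Vif cells seeded overnight beforehand.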
LDHA block = inhibitors of human lactate dehydrogenase A. purified LDHA, NADH/diaphorase-resazurin fluorescence; stronger effect = lower value. activity change, % (values are at about 110 or 230 µM). hit rate 0.15% among 480,000. AID 1347041; in the data active = activity change below about -30%; inconclusive = mostly about -25% to -30%
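Human LDH5 at 2 nM final in Tris HCl pH 7.4 with 0.06 mM NADH and 0.2 mM pyruvate, reacted 5 minutes at room temperature. Remaining NADH coupled via diaphorase/resazurin; resorufin fluorescence read at 0 and 20 minutes, normalized to enzyme-free and DMSO wells.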
PINK1 expr mod = changes PINK1 expression. Potency, µM (series often up to 76.6 µM), usual class: activators. PINK1 immunofluorescence, high-content cytometry, 24 h. hit rate 0.2% among 410,000; active = well fitted activation curve with a large enough effect; inconclusive = small, poorly fitted or top-dose-only effect; cell line not stated here; note: nearly all actives have a fitted effect of over 65% in size
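Decision-based qHTS: stable cells, 24 h exposure to five compound concentrations, CCCP as control. Fixed cells stained for PINK1 plus nuclear, mitochondrial and cell markers, cytometer read.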
Vif-A3G inh = Vif-A3G binding inhibition. Potency, µM (doses to about 46.1 µM), usual class: inhibitors. Q9HC16. HeLa A3G-eYFP + Vif (tagged APOBEC3G with the HIV-1 protein that degrades it), YFP fluorescence, overnight. hit rate 0.076% among 410,000; note: nearly all actives have a fitted effect of over 60% in size
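HeLa cells stably expressing Vif and C-terminally eYFP-tagged A3G, seeded overnight at 37 deg C, then exposed to compound by pintool overnight at 37 deg C. Rise in yellow fluorescence (Ex 488/Em 500-530, Acumen) marks blocked Vif-driven A3G degradation.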
Resorufin autofl = interferes with resorufin fluorescence in IDH1 counter-screen. inhibition of signal, % at 51.2 µM. Resorufin detection reagent fluorescence interference, cell-free. shares compounds with mIDH1 inhibitor. 750 tested, under 10 active
WT IDH1 inh = wild-type IDH1 (human) inhibition counterscreen. AID 623995. shares compounds with mIDH1 inhibitor. WT IDH1 enzyme, NADPH diaphorase/resazurin fluorescence. Potency, µM (doses to about 115 µM), usual class: inhibitors. hit rate 9% among 750; note: nearly all actives have a fitted effect of over 55% in size
mIDH1 confirm = mutant IDH1 (human) inhibition, confirmed. shares compounds with mIDH1 inhibitor. IDH1 R132H enzyme, NADPH diaphorase/resazurin fluorescence. Potency, µM (series often up to 76.6 µM), hits mostly inhibitors. hit rate 83% among 750; note: nearly all actives have a fitted effect of over 50% in size
Numbers stand for hits; 0 = inactive; ? = inconclusive; - = not tested or not shown. Unless noted, calls come from the whole dose curve; as a rule, active = well fitted curve in the direction sought with a large enough effect; inconclusive = small, poorly fitted or top-dose-only effect, or another doubt; inactive = no such curve, though single readings can be large; an effect the other way counts as inactive or inconclusive.

SMILES	mIDH1 inhibitor	PTHR1 agonist	Vif-A3F inh	LDHA block	PINK1 expr mod	Vif-A3G inh	Resorufin autofl	WT IDH1 inh	mIDH1 confirm
Cc1ccc(C2=C(O)C(=O)N(c3ccc(F)cc3)C2c2ccc(C(=O)O)cc2)cc1 (stereo not drawn)	-	-	-	0	-	-	-	-	-
CCOC(=O)C1=C(c2ccccc2)NC(SCC)=C(C#N)C1c1cccnc1 (stereo not drawn)	?	0	0	0	0	0	0	0	15.8µM
Cc1cc(NC(=O)CCC(=O)N(c2ccccc2)C(C(=O)NC2CCCCC2)c2cccs2)no1 (stereo not drawn)	?	0	0	0	0	0	0	0	15.8µM
O=C(CN1C(=O)S/C(=C\c2ccccn2)C1=O)Nc1ccccc1	0	0	0	0	0	0	-	-	-
C[C@H](CO)N1C[C@H](C)[C@@H](CN(C)Cc2ccc(Cl)c(Cl)c2)Oc2c(NC(=O)C3CC3)cccc2C1=O	?	0	0	0	0	0	0	0	25.1µM
CCN(CC(=O)NC(C)(C)C)C(=O)NCc1cccc(C(F)(F)F)c1	-	-	-	0	-	-	-	-	-
Cc1nc(SCC(=O)Nc2nc3ccccc3s2)c(C#N)c(C)c1C	0	0	0	0	0	0	-	-	-
C[C@@H]1C[C@H]2[C@@H]3CCC4=CC(=O)C=C[C@]4(C)[C@@]3(Cl)[C@@H](O)C[C@]2(C)[C@@]1(OC(=O)c1ccco1)C(=O)CCl	35µM	0	?	0	0	?	0	0	8.9µM
Cc1cc(NC(=O)CCC(=O)N(c2ccc(F)cc2)C(C(=O)NC2CCCC2)c2ccccc2)no1 (stereo not drawn)	?	0	0	0	0	0	0	0	39.8µM
COC(=O)/C(C#N)=C/c1c(N2CCN(c3ccccc3)CC2)nc2ccccn2c1=O	0	0	0	0	0	0	-	-	-
O=c1[nH]c(/C=C/c2ccccc2)c([N+](=O)[O-])c(=O)[nH]1	0	0	0	0	0	0	-	-	-
CCN(C(=O)CSc1nc2n[nH]c(C)c2c(=N)n1-c1ccc(Cl)c(C)c1)c1cccc(C)c1	46.5µM	0	0	0	0	0	0	0	22.4µM
Cc1ccc(NC(=O)CSC2=C(C#N)C(c3ccco3)C3=C(CC(C)(C)CC3=O)N2)cc1 (stereo not drawn)	52.1µM	0	0	0	0	0	0	0	28.2µM
Cc1cc(C)cc(N(C(=O)c2sc(C)nc2C)C(C(=O)NCc2ccco2)c2ccccc2)c1 (stereo not drawn)	?	0	0	0	?	0	0	0	12.6µM
COc1ccc(C(=O)c2c(N)c(C#N)c3n2CCCC3)cc1	-	-	-	0	-	-	-	-	-
CCCC(C)N(C)CC(=O)NC1(C#N)CCCCCC1 (stereo not drawn)	-	-	-	0	-	-	-	-	-
Cc1ccc(CSC2=NS(=O)(=O)c3ccccc3N2Cc2ccccc2)cc1	-	-	-	0	-	-	-	-	-
O=C(Nc1ccccc1)Nc1nnc(CSCc2ccccc2Cl)s1	0	0	0	0	?	0	-	-	-
O=C(NC1CCCC1)C(c1ccncc1)N(C(=O)c1csnn1)c1ccccc1 (stereo not drawn)	0	0	0	0	0	0	-	-	-
CN1CC=C2C(C#N)=C(N)C(C#N)(C#N)C(c3ccsc3)C2C1 (stereo not drawn)	?	0	0	0	10µM	0	0	0	?
Cc1ccc(-c2nc(CSc3n[nH]c(N)n3)no2)cc1	-	-	-	0	-	-	-	-	-
CCOc1ccc(Oc2ccccc2NC(=O)Cc2nc(-c3ccccc3)oc2C)cc1	-	-	-	0	-	-	-	-	-
CN(C)CCNc1ccc(CO)c2sc3ccc(O)cc3c(=O)c12	0	0	0	0	0	0	-	-	-
CC(=O)N1CCn2c3c(c4cc(C)ccc42)CCCC31 (stereo not drawn)	0	0	0	0	0	0	-	-	-
Cc1cccc(N(C(=O)CCC(=O)Nc2cc(C)on2)C(C(=O)NC2CCCC2)c2ccccc2)c1 (stereo not drawn)	44.7µM	0	0	0	0	0	0	0	20µM
CCc1cc(C(=O)c2ccc(OC)cc2)c(NC(=O)CN2CCCC2)s1	46.5µM	0	0	0	0	0	0	0	15.8µM
O=C(Nc1ccc(Cn2cncn2)cc1)c1csc(NC2CCCC2)n1	-	-	-	0	-	-	-	-	-
COc1ccc(NC(=O)c2c[nH]n3c(=O)cc(C4CCN(C(=O)OC(C)(C)C)CC4)nc23)cc1Cl	41.4µM	0	0	0	0	0	0	31.6µM	20µM
Cc1c(C)c2ccc(OCC(=O)NC3CC(C)(C)NC(C)(C)C3)cc2oc1=O	-	-	-	0	-	-	-	-	-
